Assay results: ChEMBL document CHEMBL4513216, “Probing the Open Global Health Chemical Diversity Library for Multistage-Active Starting Points for Next-Generation Antimalarials” (ACS Infect Dis, 2020)
Hit rate of the full screen: of about 69,000 compounds, about 8,600 (12%) showed an effect of 50% or more. The full list was thinned out, with strong results kept by preference.

These compounds were tested on Plasmodium berghei (assay: Screen against P. berghei liver stage (PbLuc), transformed with Luciferase, at 10uM). Settings: tested at 10 uM.
Type: functional, HepG2

Compound | INHIBITION
Cc1cc(C)c(Cn2cncn2)cc1CN1CC[C@@H]2CC[C@H](C1)N2 | 19.4%
O=C(c1c[nH]cn1)N1CCCn2c(CN3CCCCC3)nnc2C1 | -56.3%
CC(C)C(=O)N1CCN(CCOc2cccc(C#N)c2)CC1 | 39.2%
Cc1cc(C(=O)Nc2ccn(CCCN3CCCC3)n2)no1 | 38.4%
N#Cc1ccc(Cl)cc1NCC1CCOC1 (configuration not stated) | -10.5%
O=C(C1CC=CC1)N1CC[C@@H](O)[C@H]1Cc1cccnc1 | 43%
CN1CCN(c2ccc(NC(=O)c3ccccn3)c(C(F)(F)F)c2)CC1 | -78.3%
Cc1ccc(C2COCCN2C(=O)c2ccc(F)c(F)c2)o1 (configuration not stated) | 44.9%
CN(C(=O)CC1=CCCCC1)C1CCCN(CCc2ccccc2)C1 (configuration not stated) | 59.2%
COc1ccc(-c2nc(C(=O)NCC3CCOC3)cs2)cc1OC (configuration not stated) | 34.7%
Cc1nn(C)c(C)c1C1CCCN1Cc1cccc(C(N)=O)c1 (configuration not stated) | 5.37%
O=C(CC1CC1)N[C@@H]1CN(c2ncccn2)C[C@@H]2CCCO[C@@H]21 | -29.3%
O=C(NCC1CCS(=O)(=O)C1)c1ccc(NC(=O)c2ccco2)cc1 (configuration not stated) | 18.6%
CSc1ncnc(NCc2ccco2)c1C#N | 9%
COCc1cc(O)nc(C2CCCN(Cc3ccc(OC)cc3)C2)n1 (configuration not stated) | 61.9%
COCCn1cnnc1C1CCCN(C(C)C)C1 (configuration not stated) | -16.5%

Compound | INHIBITION
CC(C)Cc1noc(C2CCN(C(=O)c3cccs3)CC2)n1 | 17%
CC(C)NC(=O)NCc1nnc2n1C(C(=O)N(C)C)CC2 (configuration not stated) | 9.32%
COc1ncccc1CN1C[C@@H]2C[C@@H](C(=O)NCC3CC3)N(C)[C@@H]2C1 | 27.2%
CCOCCC(=O)N1CCCC(CO)(CC2CC2)C1 (configuration not stated) | 33%
COCCC(=O)N1CC2(CCN(Cc3ccncc3)CC2)C1 | 47.4%
CCc1nc(C2CCCN(C(=O)c3c(C)noc3C)C2)no1 (configuration not stated) | 45.1%
CCCc1nc(C)cc(N2CCNC(C(=O)NCc3cccnc3)C2)n1 (configuration not stated) | 59.1%
c1ccc(CNCC2Cn3nnc(-c4ccncc4)c3CO2)nc1 (configuration not stated) | 64.5%
CS(=O)(=O)N1CC[C@H]2O[C@H](C(=O)NCc3cccnc3)CC[C@H]21 | 11.4%
CCn1c(NCc2ccc(OC)cc2)nc2c(C)nn(C)c2c1=O | 13.5%
CC(=O)N1CCN(CC=C(C)C)CC1 | 19.1%
Cc1nn(Cc2ccc(F)cc2)c2[nH]nc(N)c12 | 78.2%
CCc1nnc(NCc2cccc(OC)c2OC)o1 | 50.2%
CC(NC(=O)NCCCN(C(C)C)S(C)(=O)=O)c1ccncc1 (configuration not stated) | -11.4%
CC(C)(C)c1cc(NC(=O)C2COCCO2)n(-c2ccccn2)n1 (configuration not stated) | 30.7%
O[C@H]1[C@H](NCCSc2ccccn2)c2ccccc2C12CCNCC2 | 52.2%
